Test [1] addresses Peroxisome proliferator-activated receptor delta (Homo sapiens) (UniProt Q03181). The test is described as follows: qHTS assay for small molecule agonists of peroxisome proliferator-activated receptor delta signaling (AID 588534).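 Further: 0% = DMSO basal wells and 100% = positive control agonist at 10 µM.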 The gist of the method: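 Fluorescence from CCF4 substrate cleavage by beta-lactamase reporter, read 2 hrs at RT, measured agonist activity. Compounds were tested with 18 hrs exposure at 37 C. Concentration-response data fitted to Hill equation.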
For orientation: In qHTS, concentration-response curves come from the screen itself.

Test [2] can be described thus: qHTS assay for small molecule antagonists of peroxisome proliferator-activated receptor delta signaling (AID 588535; active means well fitted inhibition curve with a large enough effect in the signal ratio, with a control signal flat, not every such curve was filed as active; the % refers to the signal ratio;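 on max response: cells co-treated with a PPAR-delta agonist as stimulator during compound exposure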). The settings on record: HEK293T PPARd-UAS-bla, beta-lactamase FRET ratio, 18 h; 460 nm channel. The gist of the method: (§1)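 Reporter: UAS-bla under PPAR-delta response element, HEK293T host. Medium: 2% charcoal/dextran FBS. Dosing: titration, 18 hrs, 37 C. Detection: CCF4, 2 hrs RT, 405 ex/460 and 530 em.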

Test [3] addresses Peroxisome proliferator-activated receptor delta (Homo sapiens) (UniProt Q03181). Described as above. Put shortly: as §1
In test [4] the target is Vitamin D3 receptor (Homo sapiens) (UniProt P11473). The test is described as follows: qHTS assay for small molecule agonists of vitamin D receptor signaling (AID 588543).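 Further: 0% = DMSO basal and 100% = reference agonist control.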 Put shortly: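 Agonist-mode beta-lactamase reporter: HEK293T VDR-UAS-bla cells in charcoal-stripped 2% FBS, compound series 16 h 37 C, CCF4 2 h RT. EC50 from Hill fit, scaled against DMSO and 50 nM calcitriol control.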
Chain of Vitamin D3 receptor (Homo sapiens) (P11473 whole entry, looked up): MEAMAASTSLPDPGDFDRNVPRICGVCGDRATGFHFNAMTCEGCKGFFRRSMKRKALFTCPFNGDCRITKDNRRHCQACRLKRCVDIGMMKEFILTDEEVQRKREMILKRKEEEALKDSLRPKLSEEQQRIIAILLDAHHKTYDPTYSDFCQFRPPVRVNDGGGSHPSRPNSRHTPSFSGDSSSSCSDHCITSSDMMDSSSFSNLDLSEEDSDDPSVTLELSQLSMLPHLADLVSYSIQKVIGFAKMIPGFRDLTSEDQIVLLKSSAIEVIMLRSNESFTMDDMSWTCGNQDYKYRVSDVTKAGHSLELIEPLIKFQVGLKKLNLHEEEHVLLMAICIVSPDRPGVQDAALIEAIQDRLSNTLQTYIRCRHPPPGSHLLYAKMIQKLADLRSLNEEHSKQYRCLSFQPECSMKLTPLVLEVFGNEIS

The nature of test [5]: qHTS assay for small molecule agonists of retinoid X receptor alpha signaling (AID 588544).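 On activation: 0% = DMSO basal wells and 100% = reference agonist.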 The settings on record: HEK293T RXRa-UAS-bla, beta-lactamase reporter, 18 h; 530 nm emission.
Test [6] addresses Retinoic acid receptor RXR-alpha (Homo sapiens) (UniProt P19793). Described as above.
Test [7] addresses Thyroid hormone receptor beta (Homo sapiens) (UniProt P10828). The test is described as follows: qHTS assay for small molecule agonists of thyroid hormone receptor beta signaling (AID 588545). The gist of the method: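 HEK 293 TR-UAS-bla; agonist mode; 18 hrs, 37 C; CCF4, ex 405/em 460 and 530 nm; norm. T3 10 nM = 100%, DMSO = 0%; Hill fit → EC50, efficacy.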
Test [8] in a line: qHTS assay for small molecule antagonists of retinoid X receptor alpha signaling (AID 588546; active means well fitted inhibition curve with a large enough effect in the signal ratio, with a control signal flat, not every such curve was filed as active; the % refers to the signal ratio;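 further: cells stimulated with 9-cis-retinoic acid as agonist; on the % scale 0 is the no-effect control and ±100 the full control effect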). The settings on record: HEK293T RXRa-UAS-bla, beta-lactamase ratio, antagonist mode; measured here: W530 green channel, cytotoxicity proxy. Put shortly:
(§2)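 Beta-lactamase reporter inhibition, read as CCF4 fluorescence ratio (ex 405, em 460/530 nm) after 2 h at RT. HEK293T UAS-bla cells, 2500/well, were stimulated with 9-cis-RA at 500 or 100 nM final alongside test compound for 18 h at 37 C.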

The target in test [9] is Retinoic acid receptor RXR-alpha (Homo sapiens) (UniProt P19793). Described as above. The settings on record: HEK293T RXRa-UAS-bla, beta-lactamase ratio, antagonist mode. Put shortly:
as §2

The target in test [10] is Thyroid hormone receptor beta (Homo sapiens) (UniProt P10828). The test is described as follows: qHTS assay for small molecule antagonists of thyroid hormone receptor beta signaling (AID 588547; active means well fitted inhibition curve with a large enough effect in the signal ratio, with a control signal flat, not every such curve was filed as active; the % refers to the signal ratio;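 further: cells stimulated with 0.4 nM T3 agonist during compound exposure; series mostly up to about 77 µM; on the % scale 0 is the no-effect control and ±100 the full control effect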). The settings on record: TR-UAS-bla HEK293, beta-lactamase ratio, antagonist mode, 18 h. The gist of the method: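 TR-UAS-bla GripTite HEK293 cells in 2% charcoal/dextran FBS medium were preincubated 4 h at 37 C, given compound (0.59 nM to 92 uM) plus 0.4 nM T3 (final) for 18 h, then CCF4 for 2 h at RT; Hill fit gave IC50.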
Chain of Thyroid hormone receptor beta (Homo sapiens) (P10828 whole entry, looked up): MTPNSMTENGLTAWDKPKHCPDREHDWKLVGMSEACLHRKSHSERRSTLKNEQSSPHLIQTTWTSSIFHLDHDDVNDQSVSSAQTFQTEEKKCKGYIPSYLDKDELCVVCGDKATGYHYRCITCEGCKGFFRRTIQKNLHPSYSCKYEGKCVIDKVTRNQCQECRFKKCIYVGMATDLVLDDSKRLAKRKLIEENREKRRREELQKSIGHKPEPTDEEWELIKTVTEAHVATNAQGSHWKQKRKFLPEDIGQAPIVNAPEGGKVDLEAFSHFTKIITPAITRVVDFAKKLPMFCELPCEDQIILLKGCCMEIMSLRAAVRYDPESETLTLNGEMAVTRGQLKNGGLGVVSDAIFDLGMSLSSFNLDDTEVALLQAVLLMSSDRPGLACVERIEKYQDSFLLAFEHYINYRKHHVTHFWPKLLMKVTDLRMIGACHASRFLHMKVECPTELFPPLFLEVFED

Test [11] can be described thus: qHTS assay for small molecule activators of the p53 signaling pathway (AID 651743; active means well fitted activation curve with a large enough effect in the signal ratio, not every such curve was filed as active; the % refers to the signal ratio; further: series mostly up to about 92 µM; % of control where 0% means no effect). The settings on record: HCT-116 p53RE-bla, beta-lactamase FRET ratio, 16 h; activation: stronger effect = higher value. The gist of the method:
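Cell-based beta-lactamase reporter (p53 response elements, HCT-116 background). After a 5-hour preincubation, cells received compound for 16 hours at 37 C; substrate development ran 2 hours at room temperature.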

Test [12] in a line: qHTS assay for small molecule activators of the nuclear factor-kappa B (NF-kB) signaling pathway (AID 651749; active means well fitted activation curve with a large enough effect in the signal ratio; the % refers to the signal ratio; further: series mostly up to about 77 µM; % of control where 0% means no effect). The settings on record: NF-kB-bla ME-180 cells, beta-lactamase FRET ratio, 16 h; activation: stronger effect = higher value. The gist of the method:
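Screening used 2,000 ME-180 reporter cells per well exposed to pinned compound (23 nL) or DMSO; after 16 hr at 37C, beta-lactamase expression under NF-kB control was assessed through FRET.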

Test [13] is described as follows: qHTS assay for environmental chemicals that activate the Aryl hydrocarbon Receptor (AhR) signaling pathway (AID 651777; active means well fitted curve in the direction sought with a large enough effect; an effect the other way counts as inactive or inconclusive; further: % of control where 0% means no effect; nearly all actives have a fitted effect of over 15% in size). The settings on record: 1A2-DRE human hepatoma cells, luciferase, 24 h; activation: stronger effect = higher value. Put shortly: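 AhR activation is scored as a rise in luciferase from a stable DRE–CYP1A2 promoter construct in human hepatoma cells. Treatment lasts 24 hr at 37 C; detection uses One-Glo after 30 min at room temperature.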

Test [14] in a line: qHTS assay for small molecule agonists of the antioxidant response element (ARE) signaling pathway measured by Nrf2-dependant transcriptional activity (AID 720636; active means well fitted curve in the direction sought with a large enough effect in the repeat runs; an effect the other way counts as inactive or inconclusive;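 further: HepG2 cells with an ARE-driven luciferase reporter; % of control where 0% means no effect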). Put shortly:
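First, ARE-luc HepG2 cells attached for 6 hr at 37 C in 1% dialyzed FBS medium. Next, compound or DMSO was added and incubated 16 hr. Finally, ONE-Glo reagent was added and luminescence measured after 30 min.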

Test [15] can be described thus: qHTS assay for small molecule agonists of the antioxidant response element (ARE) signaling pathway measured by Nrf2-dependant transcriptional activity - cell viability counter screen (AID 720653; active means well fitted curve in the direction sought with a large enough effect in the repeat runs; an effect the other way counts as inactive or inconclusive; further: on the % scale 0 is the no-effect control and ±100 the full control effect). The settings on record: ARE-bla HepG2 viability, CellTiter-Glo ATP luminescence, 16 h; max response: stronger effect = lower value. The gist of the method:
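ARE-bla HepG2 cells (2,000/well) rested 5 hrs at 37C/5% CO2, then exposed to compounds in DMSO for 16 hrs. Viability was read in the same wells as intracellular ATP by luminescence, 30 min at room temperature after reagent addition.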

Test [16] is described as follows: qHTS assay for cell viability of HEK293 cells (AID 743288; active means well fitted curve in the direction sought with a large enough effect; an effect the other way counts as inactive or inconclusive; further: on the % scale 0 is the no-effect control and ±100 the full control effect; nearly all actives have a fitted effect of over 50% in size). The settings on record: ATP luminescence (CellTiter-Glo), 18 h; max response: stronger effect = lower value. Put shortly: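 Total intracellular ATP, measured with a luciferase-coupled reagent, indicates the number of viable HEK293 cells. Exposure to test chemicals lasts 18 h at 37 C in 1,536-well format at 2,000 cells/well.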

Test [17] is described as follows: qHTS assay for cell viability of the p53RE-bla HCT-116 cell line (AID 743292; active means well fitted curve in the direction sought with a large enough effect; an effect the other way counts as inactive or inconclusive; further: on the % scale 0 is the no-effect control and ±100 the full control effect; nearly all actives have a fitted effect of over 55% in size). Put shortly: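 Quantitative high-throughput format: compounds in DMSO were pinned onto p53RE-bla HCT-116 cells (4,000/well) and incubated 16 h at 37 C. Total intracellular ATP, read by CellTiter-Glo luminescence, reflects viable cell number.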
A short description of test [18]: qHTS assay for small molecule activators of the human pregnane X receptor (PXR) signaling pathway (AID 720659; call rule not given here; further: 0% is about no effect).
The target of test [19] is Voltage-gated inwardly rectifying potassium channel KCNH2 (Homo sapiens) (UniProt Q12809). The test is described as follows: qHTS Assay for Small Molecule Inhibitors of the Human hERG Channel Activity (AID 588834; active means well fitted curve in the direction sought with a large enough effect; an effect the other way counts as inactive or inconclusive;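 further: top concentration of the series differs between compounds; on the % scale 0 is the no-effect control and ±100 the full control effect; lower thallium flux fluorescence means stronger hERG block; nearly all actives have a fitted effect of over 50% in size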). Put shortly: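 Kinetic FDSS fluorescence; U2OS + hERG BacMam (~100 virus particles/cell); FluxOR Tl+ flux; ~10 min cpd; AC50 (Hill).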
Chain of Voltage-gated inwardly rectifying potassium channel KCNH2 (Homo sapiens) (Q12809 whole entry, looked up): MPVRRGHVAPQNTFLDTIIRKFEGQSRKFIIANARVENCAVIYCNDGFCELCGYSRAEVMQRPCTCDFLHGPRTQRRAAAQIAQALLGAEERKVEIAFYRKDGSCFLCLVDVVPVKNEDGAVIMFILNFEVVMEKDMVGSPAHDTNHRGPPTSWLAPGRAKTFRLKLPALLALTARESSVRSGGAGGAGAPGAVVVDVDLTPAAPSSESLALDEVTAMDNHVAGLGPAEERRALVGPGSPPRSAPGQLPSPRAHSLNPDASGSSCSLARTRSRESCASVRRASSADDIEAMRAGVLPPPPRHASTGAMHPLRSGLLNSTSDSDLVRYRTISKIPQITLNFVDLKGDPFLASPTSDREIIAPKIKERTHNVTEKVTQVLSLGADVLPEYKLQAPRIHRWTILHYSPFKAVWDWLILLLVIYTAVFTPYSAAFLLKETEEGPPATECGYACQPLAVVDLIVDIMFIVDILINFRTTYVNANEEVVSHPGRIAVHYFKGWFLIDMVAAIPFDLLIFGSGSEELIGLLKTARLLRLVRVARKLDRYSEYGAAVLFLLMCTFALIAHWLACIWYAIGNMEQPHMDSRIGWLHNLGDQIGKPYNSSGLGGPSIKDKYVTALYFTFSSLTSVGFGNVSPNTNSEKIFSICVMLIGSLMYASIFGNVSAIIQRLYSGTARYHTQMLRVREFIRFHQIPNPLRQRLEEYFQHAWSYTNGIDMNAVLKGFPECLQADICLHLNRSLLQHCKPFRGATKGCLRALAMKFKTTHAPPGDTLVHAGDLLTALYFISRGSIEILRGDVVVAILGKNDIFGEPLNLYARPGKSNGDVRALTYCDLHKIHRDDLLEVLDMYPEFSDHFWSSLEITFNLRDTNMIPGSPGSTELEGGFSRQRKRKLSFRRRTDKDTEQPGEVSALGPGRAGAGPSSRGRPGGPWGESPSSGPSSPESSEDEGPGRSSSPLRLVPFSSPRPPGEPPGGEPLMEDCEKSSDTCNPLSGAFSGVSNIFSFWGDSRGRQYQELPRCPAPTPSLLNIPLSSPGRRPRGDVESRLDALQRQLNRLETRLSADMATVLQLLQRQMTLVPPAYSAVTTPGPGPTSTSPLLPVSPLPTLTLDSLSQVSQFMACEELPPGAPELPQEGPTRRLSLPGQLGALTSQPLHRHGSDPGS
Test [20] can be described thus: qHTS assay for small molecule antagonists of the retinoid-related orphan receptor gamma (ROR-gamma) signaling pathway - cell viability counter screen (AID 720652; active means well fitted curve in the direction sought with a large enough effect in the repeat runs; an effect the other way counts as inactive or inconclusive;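 further: series mostly up to about 92 µM; compound exposure lasted 16 hr before ATP read; on the % scale 0 is the no-effect control and ±100 the full control effect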). Put shortly:
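Luminescence from CellTiter-Glo after 30 min at room temperature reported cellular ATP as the cytotoxicity measure. Cells were the CHO reporter line with doxycycline-induced ROR-gamma expression, exposed to compound for 16 hr at 37 C.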

For test [21], the target named is Peroxisome proliferator-activated receptor gamma (Homo sapiens) (UniProt P37231). The experiment in a line: qHTS assay for small molecule antagonists of peroxisome proliferator-activated receptor gamma signaling (AID 588537; active means well fitted inhibition curve with a large enough effect in the signal ratio, with a control signal flat, not every such curve was filed as active; the % refers to the signal ratio;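 further: reporter cells co-stimulated with 50 nM rosiglitazone agonist during compound treatment; % of control where 0% means no effect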). The gist of the method: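 We seeded GeneBLAzer HEK293 reporter cells at 3000 per well, allowed 6-6.5 h attachment at 37 C, then co-treated with test compound titrations and 50 nM rosiglitazone overnight (16 h). Inhibition was quantified from 460/530 nm emission ratios.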
Chain of Peroxisome proliferator-activated receptor gamma (Homo sapiens) (P37231 whole entry, looked up): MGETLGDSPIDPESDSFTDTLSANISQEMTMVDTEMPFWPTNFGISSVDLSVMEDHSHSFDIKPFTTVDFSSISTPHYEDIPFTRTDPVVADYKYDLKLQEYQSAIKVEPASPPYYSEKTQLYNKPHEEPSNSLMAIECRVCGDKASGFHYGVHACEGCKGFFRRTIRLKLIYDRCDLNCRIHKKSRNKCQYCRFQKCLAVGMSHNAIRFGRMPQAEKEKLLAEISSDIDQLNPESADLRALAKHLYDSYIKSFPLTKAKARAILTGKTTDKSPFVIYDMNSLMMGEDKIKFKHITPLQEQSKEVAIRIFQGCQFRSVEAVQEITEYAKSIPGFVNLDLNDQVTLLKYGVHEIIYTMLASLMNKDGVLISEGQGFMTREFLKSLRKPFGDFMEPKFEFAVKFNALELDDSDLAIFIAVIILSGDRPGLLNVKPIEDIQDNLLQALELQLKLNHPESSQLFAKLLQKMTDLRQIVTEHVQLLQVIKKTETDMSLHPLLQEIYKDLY

“And” between values parts separate entries of the source, which are not always exact repeats. Identical values can stand only once. Records with an inconclusive call do not appear. The source made the active and inactive calls. Unless noted, the call rests on the fitted dose curve.

Chain of Retinoic acid receptor RXR-alpha (Homo sapiens) (P19793 whole entry, looked up): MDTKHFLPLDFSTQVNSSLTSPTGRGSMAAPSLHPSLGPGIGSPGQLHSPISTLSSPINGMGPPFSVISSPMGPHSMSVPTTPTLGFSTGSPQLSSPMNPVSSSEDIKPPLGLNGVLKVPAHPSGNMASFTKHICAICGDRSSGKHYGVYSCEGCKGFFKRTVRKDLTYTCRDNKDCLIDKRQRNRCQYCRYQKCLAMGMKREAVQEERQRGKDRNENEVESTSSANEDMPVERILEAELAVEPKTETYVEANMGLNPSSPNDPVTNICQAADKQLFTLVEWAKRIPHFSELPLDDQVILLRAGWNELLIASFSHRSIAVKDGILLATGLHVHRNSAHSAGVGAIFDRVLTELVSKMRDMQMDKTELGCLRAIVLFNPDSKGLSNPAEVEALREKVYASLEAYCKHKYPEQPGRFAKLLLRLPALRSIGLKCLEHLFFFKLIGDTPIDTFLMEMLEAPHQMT
Chain of Peroxisome proliferator-activated receptor delta (Homo sapiens) (Q03181 whole entry, looked up): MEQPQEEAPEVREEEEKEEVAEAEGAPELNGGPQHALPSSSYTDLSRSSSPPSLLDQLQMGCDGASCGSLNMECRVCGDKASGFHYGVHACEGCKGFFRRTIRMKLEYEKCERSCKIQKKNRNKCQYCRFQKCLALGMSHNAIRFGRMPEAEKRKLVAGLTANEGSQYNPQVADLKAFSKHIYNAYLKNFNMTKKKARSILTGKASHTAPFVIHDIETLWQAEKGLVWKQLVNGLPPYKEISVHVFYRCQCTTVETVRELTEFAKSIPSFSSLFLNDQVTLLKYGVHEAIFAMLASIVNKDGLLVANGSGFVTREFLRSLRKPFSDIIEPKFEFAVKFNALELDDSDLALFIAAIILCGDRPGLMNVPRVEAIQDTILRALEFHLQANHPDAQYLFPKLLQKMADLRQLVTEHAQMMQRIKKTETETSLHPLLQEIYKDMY

As for `CC(C1CC1)C(O)(Cn1cncn1)c1ccc(Cl)cc1` (configuration not stated), the compound was called inactive in test [1], in [4] and in [18]. Moreover, the max response in test [2] was 49.1%; in test [5] it was 4.53%; in [8] it was -3.3%; in test [9], -4.42% (inactive); in test [15], -0.0614% (inactive); in test [16], -14% (inactive). Further, the Potency result in [3], in [6], in [7], in test [14] and in test [17] was “inactive” throughout. Moreover, the activity change % (negative = inhibition) in [10] was -18.1% (inactive). For the same compound, the activation is -2.39% (inactive) in test [11], -1.89% (inactive) in [12] and 1.13% (inactive) in [13].
For the compound `O=[N+]([O-])c1cccc(I)c1`, in test [1], the compound was classed as inactive.
Regarding `c1ccccc1`, the compound was called inactive in test [1]. Besides, the max response in [2] was -9.22% and -21.5% and 24.9%; in test [5], -2.6% and -9.93% and -11.1%. Further, the Potency result in test [3], in test [6], in [19] and in [20] was “inactive” in each case.
Turning to `NCCN`, the outcome in test [1] was inactive. Moreover, the Potency entry in [19] was “inactive”.
As for `CC(=O)OCc1ccco1`, the call in test [1] was inactive.
Take `Nc1cccc(C(F)(F)F)c1`: the compound was called inactive in test [1]. The Potency result in test [21] is “inactive”. In addition, the activation in test [11] is -3.34% (inactive).

Values taken from PubChem BioAssay (NCATS).
